# Experimental data as given in PubChem BioAssay (EPA / NIEHS).
# Inconclusive results are not listed. More than one record can exist for a structure, and the calls need not agree. Active and inactive are the calls of the source. How the source made its calls, unless noted: active means hit-call score of the fitted dose curve at least 0.9, where 1 is the maximum; inactive means score below 0.9.
# Assays:
# [1] = target: human Retinoid X Receptor beta (RXRb), RXRB (gene 6257) (UniProt P28702); assay: ATG_RXRb_TRANS: Attagene TRANS-FACTORIAL HepG2 Assay for human Retinoid X Receptor beta (RXRb) (AID 2283013; active means hit-call score of the fitted dose curve at least 0.9, where 1 is the maximum)
# Sequence of human Retinoid X Receptor beta (RXRb), RXRB (gene 6257) (P28702 whole entry, looked up): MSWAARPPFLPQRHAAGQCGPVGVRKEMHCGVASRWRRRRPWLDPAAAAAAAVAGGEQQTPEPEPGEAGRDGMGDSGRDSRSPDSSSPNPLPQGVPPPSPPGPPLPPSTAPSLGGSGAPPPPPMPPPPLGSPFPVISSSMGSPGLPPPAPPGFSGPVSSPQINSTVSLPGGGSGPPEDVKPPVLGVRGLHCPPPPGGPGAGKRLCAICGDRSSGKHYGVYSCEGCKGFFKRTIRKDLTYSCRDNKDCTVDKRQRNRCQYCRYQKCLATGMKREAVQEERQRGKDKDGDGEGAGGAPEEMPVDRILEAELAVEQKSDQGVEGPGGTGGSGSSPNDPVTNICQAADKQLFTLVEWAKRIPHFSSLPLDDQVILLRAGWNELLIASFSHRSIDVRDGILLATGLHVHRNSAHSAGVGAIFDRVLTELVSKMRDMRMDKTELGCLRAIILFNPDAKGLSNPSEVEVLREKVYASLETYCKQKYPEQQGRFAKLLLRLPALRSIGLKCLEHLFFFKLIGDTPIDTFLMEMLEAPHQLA
# In short: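 Multiplexed TRANS reporter assay in HepG2; 24 h dosing; reporter mRNA by RT-PCR/CE fluorescence; gain-of-signal relative to DMSO.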
# [2] = read-out: E-selectin (Homo sapiens) (UniProt P16581); assay: BSK_3C_Eselectin: BioMAP Diversity Plus: 3C Assay for Eselectin Biomarker Activity (AID 2283015); conditions: primary human endothelial cells (HUVEC); actives raise or lower the signal;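 further: cell surface E-selectin protein quantified by ELISA 24 h after dosing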
# In short: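 HUVEC, 3C stimulation; compound exposure 24 h; E-selectin by ELISA; gain- or loss-of-signal fitted bidirectionally vs DMSO baseline.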
# [3] = read-out: Interleukin-1 alpha (IL1a), IL1A (gene 3552); assay: BSK_BE3C_IL1a: BioMAP Diversity Plus: BE3C Assay for Interleukin-1 alpha (IL1a) Biomarker Activity (AID 2283016); conditions: primary human bronchial epithelial cells; actives raise or lower the signal
# In short: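 Cultures of primary human bronchial epithelial cells receive test chemical. After 24 h, IL-1a is quantified by ELISA, while parallel wells are fixed in TCA and SRB-stained for total protein. Changes in either direction are fitted relative to DMSO.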
# [4] = read-out: Monocyte Chemoattractant Protein-1 (MCP1), CCL2 (gene 6347); assay: BSK_3C_MCP1: BioMAP Diversity Plus: 3C Assay for Monocyte Chemoattractant Protein-1 (MCP1) Biomarker Activity (AID 2283017); conditions: primary human endothelial cells (HUVEC); actives raise or lower the signal
# In short: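 HUVEC, 3C system; 24 h chemical exposure; MCP-1 by ELISA; bidirectional curve fit vs DMSO baseline.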
# [5] = read-out: Human Leukocyte Antigen - DR isotype (HLADR), HLA-DRA (gene 3122); assay: BSK_3C_HLADR: BioMAP Diversity Plus: 3C Assay for Human Leukocyte Antigen - DR isotype (HLADR) Biomarker Activity (AID 2283019); conditions: primary human endothelial cells (HUVEC); actives raise or lower the signal;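 further: ELISA of cell-surface HLA-DR on HUVEC 24 h after dosing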
# In short: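 HUVEC, 3C stimulation, 24 h post-dose; HLA-DR by ELISA; bidirectional curve fit vs DMSO baseline; gain or loss of signal scored.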
# [6] = read-out: Monocyte Chemoattractant Protein-1 (MCP1), CCL2 (gene 6347); assay: BSK_4H_MCP1: BioMAP Diversity Plus: 4H Assay for Monocyte Chemoattractant Protein-1 (MCP1) Biomarker Activity (AID 2283018); conditions: primary human endothelial cells (HUVEC); actives raise or lower the signal
# In short: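 Readout: MCP-1 ELISA on compound-treated HUVEC, sampled 24 h post-dosing. Baseline and negative control DMSO; bidirectional fit. Overt toxicity checked alongside by sulforhodamine B protein staining at time of biomarker measurement.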
# [7] = target: human Thyroid Receptor alpha (THRa1), THRA (gene 7067) (UniProt P10827); assay: ATG_THRa1_TRANS: Attagene TRANS-FACTORIAL HepG2 Assay for human Thyroid Receptor alpha (THRa1) (AID 2283014; active means hit-call score of the fitted dose curve at least 0.9, where 1 is the maximum)
# Sequence of human Thyroid Receptor alpha (THRa1), THRA (gene 7067) (P10827 whole entry, looked up, the tested form may be a part): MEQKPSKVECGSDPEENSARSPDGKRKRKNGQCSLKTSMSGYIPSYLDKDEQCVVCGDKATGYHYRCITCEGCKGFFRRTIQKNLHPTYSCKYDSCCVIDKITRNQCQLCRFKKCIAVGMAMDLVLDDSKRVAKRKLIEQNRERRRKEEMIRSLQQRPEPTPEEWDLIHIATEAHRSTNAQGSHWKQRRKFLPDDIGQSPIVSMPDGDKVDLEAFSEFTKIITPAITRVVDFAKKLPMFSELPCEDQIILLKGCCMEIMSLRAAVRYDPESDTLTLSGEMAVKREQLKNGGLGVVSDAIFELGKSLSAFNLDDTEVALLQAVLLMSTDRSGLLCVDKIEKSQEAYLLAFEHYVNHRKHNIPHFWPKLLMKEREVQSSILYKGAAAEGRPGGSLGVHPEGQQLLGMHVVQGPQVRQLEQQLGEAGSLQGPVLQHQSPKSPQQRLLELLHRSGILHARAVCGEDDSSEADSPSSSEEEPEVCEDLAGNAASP
# In short: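 Transient HepG2 transfection, NR-Gal4 chimera driving GAL4-UAS reporters; 24 h compound exposure; total RNA, oligo(dT) RT, PCR, fluorescent primer extension, capillary electrophoresis. Upward direction vs DMSO control.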
# [8] = target: Retinoic acid receptor RXR-alpha (Homo sapiens) (UniProt P19793); assay: ATG_RXRa_TRANS: Attagene TRANS-FACTORIAL HepG2 Assay for human Retinoid X Receptor alpha (RXRa) (AID 2283012; active means hit-call score of the fitted dose curve at least 0.9, where 1 is the maximum)
# Sequence of Retinoic acid receptor RXR-alpha (Homo sapiens) (P19793 whole entry, looked up, the tested form may be a part): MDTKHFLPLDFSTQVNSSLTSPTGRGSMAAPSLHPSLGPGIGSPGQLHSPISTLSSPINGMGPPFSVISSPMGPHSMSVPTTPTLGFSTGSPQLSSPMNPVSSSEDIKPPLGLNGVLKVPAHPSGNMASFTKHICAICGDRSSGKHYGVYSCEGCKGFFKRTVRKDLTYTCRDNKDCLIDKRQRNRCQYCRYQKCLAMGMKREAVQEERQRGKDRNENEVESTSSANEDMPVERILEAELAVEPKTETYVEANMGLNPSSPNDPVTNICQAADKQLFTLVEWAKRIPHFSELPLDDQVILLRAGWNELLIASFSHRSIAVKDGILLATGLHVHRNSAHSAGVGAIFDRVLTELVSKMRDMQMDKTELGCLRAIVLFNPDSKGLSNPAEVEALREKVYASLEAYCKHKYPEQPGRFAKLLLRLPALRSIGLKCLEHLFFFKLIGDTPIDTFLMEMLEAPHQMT
# In short: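 Cells (HepG2) carried transiently transfected GAL4-responsive reporter units. Following a 24 h chemical incubation, reporter mRNA induction was read via RT-PCR fragment analysis; DMSO served as negative control and baseline.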
# Sequence of E-selectin (Homo sapiens) (P16581 whole entry, looked up): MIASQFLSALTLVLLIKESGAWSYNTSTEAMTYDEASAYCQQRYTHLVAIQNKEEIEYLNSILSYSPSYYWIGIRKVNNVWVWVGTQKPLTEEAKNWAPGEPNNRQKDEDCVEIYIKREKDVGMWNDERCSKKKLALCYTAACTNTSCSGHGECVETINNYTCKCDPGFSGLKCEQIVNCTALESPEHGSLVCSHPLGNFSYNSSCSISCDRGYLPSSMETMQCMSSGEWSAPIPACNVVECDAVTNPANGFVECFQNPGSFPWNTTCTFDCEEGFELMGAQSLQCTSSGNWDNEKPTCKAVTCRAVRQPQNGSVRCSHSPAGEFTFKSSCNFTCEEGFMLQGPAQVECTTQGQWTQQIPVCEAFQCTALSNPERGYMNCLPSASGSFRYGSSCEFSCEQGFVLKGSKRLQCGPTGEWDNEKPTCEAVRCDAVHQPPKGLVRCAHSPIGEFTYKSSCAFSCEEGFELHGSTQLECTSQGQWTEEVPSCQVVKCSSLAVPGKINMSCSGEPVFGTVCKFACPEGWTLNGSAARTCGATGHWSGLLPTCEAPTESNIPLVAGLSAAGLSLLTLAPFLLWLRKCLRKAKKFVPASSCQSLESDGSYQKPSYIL
structure (smiles),measurement,setting,value
CCCCCCO,outcome,[1],inactive
C=CC(=O)NC(C)(C)C,outcome,[1],inactive
same,outcome,[2],inactive
same,outcome,[3],inactive
same,outcome,[4],inactive
same,outcome,[5],inactive
C1CNCCN1,outcome,[2],inactive
same,outcome,[3],inactive
same,outcome,[6],inactive
same,outcome,[5],inactive
CN(C)Cc1cc(CN(C)C)c(O)c(CN(C)C)c1,outcome,[7],inactive
O=C1CCCCCCCCCCCN1,AC50,[1],33.8 µM (active)
same,outcome,[2],inactive
same,outcome,[3],inactive
same,outcome,[4],inactive
same,outcome,[5],inactive
CC1CCC(=O)C1=O (configuration not stated),AC50,[1],59.8 µM (active)
Oc1ccc(-c2ccccc2)c(Cl)c1,outcome,[7],inactive
CCCCNS(=O)(=O)c1ccc(C)cc1,outcome,[8],inactive
same,outcome,[7],inactive
CCCCCCCCCCCCCCCCCCOS(=O)(=O)O,AC50,[1],34.3 µM (active)
same,outcome,[7],inactive
C[N+](C)(C)CCCNS(=O)(=O)C(F)(F)C(F)(F)C(F)(F)C(F)(F)C(F)(F)C(F)(F)C(F)(F)C(F)(F)F,outcome,[8],inactive
same,outcome,[2],inactive
same,AC50,[3],14.3 µM (active)
same,outcome,[3],inactive
same,outcome,[5],inactive
CC1(C)[C@@H]2CC[C@@]1(C)C(=O)C2,outcome,[8],inactive
same,outcome,[7],inactive
C=CC(C)(CCC=C(C)C)OC(=O)C=Cc1ccccc1 (configuration not stated),outcome,[1],inactive
same,outcome,[7],inactive
CCCCCCCOC(=O)c1ccc(O)cc1,AC50,[1],11.1 µM (active)
CC(C)CCCCCOC(=O)CS,outcome,[1],inactive
same,outcome,[2],inactive
same,outcome,[3],inactive
same,outcome,[6],inactive
same,outcome,[5],inactive
